# RAD52 inh: RAD52 DNA annealing inhibitors, primary screen, biochemical, FRET, single point, set 2 | recombinant RAD52 DNA annealing, FRET fluorescence | inhibition, % at 18.7 µM | 0.46% of 360,000 active;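 active means every replicate showing at least 50% inhibition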
# NSD2 inh: NSD2 histone methyltransferase inhibitors, primary screen, biochemical, AlphaScreen, single concentration, set 2; AID 743445, 2014; NSD2 peptide methylation, 120 min; inhibition, % at 12.5 µM; 0.54% of 310,000 active; in the data active means inhibition above about 50%
# Casp6 inh: human caspase-6 inhibitors, primary screen, biochemical, VEID-R110 fluorescence, single point, set 2; P55212; inhibition, % at 12.5 µM; 0.53% of 350,000 active; purified caspase-6, Z-VEID-R110 cleavage fluorescence;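 active means mean inhibition across replicates at least about 35%, with every replicate also reaching that limit, limit read from the data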;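 further: 0% = median of neutral control wells and 100% = no fluorescence left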
# MLL AF4-AF9 inh: inhibitors of AF4 peptide binding to AF9, primary screen, biochemical, AlphaScreen, biotin-AF4 peptide, FLAG-AF9, single point | 0.47% of 350,000 active | inhibition, % at 10 µM | Protein AF-9 (Homo sapiens), P42568 | AID 651704, 2012;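 active means every replicate reaching a set inhibition limit, whatever the replicate mean, cut at about 25% in these data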;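 further: 0% = plate neutral control median and 100% = total signal loss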
# Target sequence (P42568 whole entry, looked up): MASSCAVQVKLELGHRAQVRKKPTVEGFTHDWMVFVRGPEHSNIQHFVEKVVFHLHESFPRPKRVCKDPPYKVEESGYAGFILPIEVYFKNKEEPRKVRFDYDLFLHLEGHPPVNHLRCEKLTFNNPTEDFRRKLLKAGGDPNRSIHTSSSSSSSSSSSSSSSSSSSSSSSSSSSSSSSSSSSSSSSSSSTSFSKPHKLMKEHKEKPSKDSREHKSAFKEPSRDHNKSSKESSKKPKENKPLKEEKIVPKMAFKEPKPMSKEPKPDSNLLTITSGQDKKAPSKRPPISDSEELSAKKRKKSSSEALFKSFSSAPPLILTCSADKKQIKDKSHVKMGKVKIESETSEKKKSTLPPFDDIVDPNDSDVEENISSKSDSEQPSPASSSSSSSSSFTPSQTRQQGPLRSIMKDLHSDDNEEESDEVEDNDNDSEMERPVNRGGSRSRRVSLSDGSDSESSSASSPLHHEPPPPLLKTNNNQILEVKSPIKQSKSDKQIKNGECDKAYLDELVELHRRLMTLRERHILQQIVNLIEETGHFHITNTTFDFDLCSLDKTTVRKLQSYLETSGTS
# miR-122 sensor: miR-122 Renilla sensor signal increase in Huh7, primary screen, miR-122 inhibitor project, cell-based, single point, plate reader; AID 602342, 2012; activation (reporter increase), % at 12.5 µM; 0.3% of 340,000 active; Huh7 miR-122 Renilla luciferase sensor, 48 h; neutral wells = 0, positive control = 100;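 active means mean replicate activation score at least 90 and every replicate individually at or above 90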;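 further: higher luciferase means less miR-122 activity so hits act as miR-122 inhibitors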
# Alpha artifact: AlphaScreen signal interference with preloaded methylated product, dose response, artefact control for NSD2 inhibitor project, biochemical, cherry-picked samples; AlphaScreen artifact counterscreen, preloaded methylated H4 peptide; 9.4% of 1,500 active; AID 1053174, 2014; shares compounds with NSD2 inh; AC35, µM (series often up to 10 µM), for the others: at the highest dose activity change, negative = signal loss; call rule not given here
# Starred values were filed as active, the others as inactive; nt = no result given; [ ] = dose if it differs, or a comment. Compounds with a hit are over-represented: about 1.5% of the library has one in this group of screens.
SMILES,RAD52 inh,NSD2 inh,Casp6 inh,MLL AF4-AF9 inh,miR-122 sensor,Alpha artifact
Cc1ccc(N2CS(=O)(=O)/C(=C/N(C)C)C2=O)cc1,nt,64.0*,nt,nt,-14.7,-1.1%
C[C@@H]1CN([C@@H](C)CO)S(=O)(=O)c2ccc(-c3cccnc3)cc2O[C@H]1CN(C)C(=O)NC1CCCCC1,3.2,nt,-0.5,0.6,5.5[16.7 µM],nt
COc1ccc(NS(=O)(=O)c2cccc(C(=O)N3CCCCCC3)c2)cc1,4.2,64.5*,-155.0,-1.8,nt,-4.8%
C=CCOc1ccc(NC(=O)C2CC(=O)N(C(C)C)C2)cc1 (configuration not stated),nt,56.0*,nt,nt,5.3,3.4%
CCOc1ccc(NC2=CC(=O)C(=O)c3ccccc32)cc1,-3.3,18.1,0.9,1.6,nt,nt
C[C@@H]1CN([C@H](C)CO)C(=O)Cc2cc(NC(=O)Cc3cn(C)c4ccccc34)ccc2O[C@@H]1CN(C)S(=O)(=O)c1cccs1,-21.5,nt,-1.3,0.3,-6.3[16.7 µM],nt
CNCCCC1Sc2ccccc2Oc2ccccc21 (configuration not stated),nt,71.8*,nt,nt,-21.6,-8.2%
CC1(C)N([O-])C(c2ccccc2)=C[N+](=O)C1(C)C,nt,nt,nt,nt,-4.2,nt
CN1C(=O)c2cc(NC(=O)Nc3ccc(Cl)cc3)ccc2OC[C@H]2O[C@@H](CC(=O)O)CC[C@H]21,7.5,nt,-1.5,0.2,-2.0[16.7 µM],nt
COCCNC(=O)C[C@@H]1CC[C@H](NC(=O)NC2CCCCC2)[C@@H](CO)O1,-5.3,nt,6.9,0.0,nt,nt
O=c1c2ccc([N+](=O)[O-])cc2sn1-c1ccccc1,nt,59.2*,nt,nt,nt,-11.4%
S=C(Nc1ccc2nsnc2c1)N1CCCCC1,-5.2,61.4*,47.2*,-15.3,nt,8.6%
COc1cccc(NC(=O)C[C@@H]2CC[C@@H]3[C@@H](COc4ccc(NC(=O)C5CCCCC5)cc4C(=O)N3C)O2)c1,-21.8,nt,-0.6,2.9,-5.2[16.7 µM],nt
NS(=O)(=O)c1ccc(NC(=S)NC(=O)c2ccc(Br)o2)cc1,-24.8,2.6,0.8,1.6,1.6,nt
C[C@H](CO)N1C[C@H](C)[C@@H](CN(C)C(=O)C2CC2)Oc2ncc(/C=C/c3ccccc3)cc2C1=O,nt,nt,nt,nt,18.0[16.7 µM],nt
CN(C)CC(=O)N[C@@H]1CC[C@@H](CC(=O)O)O[C@H]1CO,9.9,nt,2.4,-4.2,nt,nt
O=C1OC(Nc2ncccn2)c2ccccc21 (configuration not stated),nt,-5.9,nt,nt,-0.4,nt
C[C@@H]1CN([C@@H](C)CO)C(=O)Cc2cc(NC(=O)CCN3CCOCC3)ccc2O[C@H]1CN(C)Cc1ccc(-c2ccccc2)cc1,-73.2,nt,-2.0,13.2,nt,nt
COCCNC(=O)c1ccccc1NC(=O)CN(c1ccc2c(c1)OCO2)S(C)(=O)=O,nt,1.1,nt,nt,11.5,nt
COc1ccccc1C(=O)Nc1ccc2c(c1)OC[C@@H](C)N(C(C)=O)C[C@H](C)[C@@H](OC)CN(C)C2=O,-7.4,nt,nt,-8.7,nt,nt
COc1ccc2c3c(n(C)c2c1)[C@H](CO)N(CC1CCCCC1)CC31CCN(C(=O)CN(C)C)CC1,-45.4,nt,nt,4.4,nt,nt
COc1ccc(-c2ccc([C@@H]3[C@@H](CO)N4C(=O)CNC[C@H]34)cc2)cc1,-28.4,nt,0.6,-1.8,nt,nt
O=C(CN1CCOCCOCCN(CC(=O)Nc2ccccc2)CCOCC1)Nc1ccccc1,nt,166.3*,nt,nt,3.3,-0.3%
Oc1ccc(-c2cn3c(n2)SCC3)cc1O,nt,105.1*,nt,nt,-15.3,8.08µM*
CNc1ccc(Br)cc(C(=O)/C=C/c2cccc(OC)c2OC)c1=O,nt,51.1*,nt,nt,12.8,-7.5%
SMILES,RAD52 inh,NSD2 inh,Casp6 inh,MLL AF4-AF9 inh,miR-122 sensor,Alpha artifact
O=c1[nH]c(=O)n(C(c2ccccc2)c2ccccc2)cc1Br,-7.8,-3.9,-2.0,-2.2,-0.2,nt
O=C1C=C(Nc2ccccc2O)c2ccccc2C1=O,-18.2,94.4*,41.4*,16.5,-1.5,-0.5%
O=C(Nc1ccccc1C(=O)O)c1cncc(Br)c1,nt,68.3*,nt,nt,-3.0,-10.3%
COc1ccc(Cc2c3cc(OC)c(OC)cc3cc[n+]2C)cc1OC,nt,nt,nt,nt,-1.5,nt
CC1CC(C)CN(C(=O)C2CCN(S(=O)(=O)c3cccs3)CC2)C1 (configuration not stated),-7.3,50.3*,-0.3,4.0,-2.4,-1.5%
Cc1cc(=O)[nH]c(SCC(=O)Nc2ccc(C(=O)O)cc2)n1,3.7,0.9,1.0,-48.2,-3.7,nt
CC(C)NC(=O)Nc1ccc2c(c1)C(=O)N([C@H](C)CO)C[C@H](C)[C@H](CN(C)C(=O)CCC(F)(F)F)OCCCC[C@@H](C)O2,nt,nt,nt,nt,0.2[16.7 µM],nt
C[C@@H]1CN([C@@H](C)CO)C(=O)c2cc(C#CCN(C)C)cnc2O[C@@H]1CN(C)C(=O)c1ccc2c(c1)OCO2,0.0,nt,-3.0,-4.3,nt,nt
Cc1ccc(S(=O)(=O)N(C)C[C@@H]2OCCCC[C@H](C)Oc3ccc(N(C)C)cc3C(=O)N([C@H](C)CO)C[C@@H]2C)cc1,nt,nt,nt,nt,-7.1[16.7 µM],nt
COc1cc(OC)nc(NC2OC(=O)c3ccccc32)n1 (configuration not stated),nt,104.1*,nt,nt,3.8,3.8%
O=C(Cc1ccc(Br)cc1)Nc1ncc([N+](=O)[O-])s1,-13.2,50.2*,1.8,-1.0,-2.0,0.0%
O=C(O)c1cc(N2C(=O)C=CC2=O)cc(N2C(=O)C=CC2=O)c1,-10.8,88.0*,61.0*,-11.9,-1.7,-7.5%
O=C1C=C(NCc2ccccc2)c2ccccc2C1=O,-11.1,140.3*,80.4*,0.5,nt,-1.9%
CC(=O)N1CCN(c2ccccc2NC(=O)c2ccc3ccccc3c2)CC1,9.3,53.5*,2.3,1.0,10.1,-0.9%
CCOC(=O)C1=C(C)N=c2s/c(=C\c3ccc(O)c([N+](=O)[O-])c3)c(=O)n2C1c1ccccc1OC (configuration not stated),-13.8,71.9*,2.7,-22.1,-0.2,-6.4%
C=CCn1c(-c2ccc(OC)cc2)nc2nc3ccccc3nc21,nt,66.9*,nt,nt,4.9,1.3%
OCCNC(=S)Nc1ccc2nsnc2c1,-7.9,96.1*,5.6,0.0,12.6,-2.8%
CC(Cc1c[nH]c2ccccc12)C(=O)NCc1ccco1 (configuration not stated),-3.1,63.2*,42.3*,0.7,-3.3,-5.3%
CCOc1ccc(NC(=O)CN(c2cccc(C(F)(F)F)c2)S(C)(=O)=O)cc1,nt,113.0*,nt,nt,65.1,0.3%
Cc1ccc(-n2nc(C(=O)NCc3ccc(C)o3)c3c4ccccc4n(C)c3c2=O)cc1,nt,53.2*,nt,nt,2.9,-4.7%
O=C(Nc1ccc(Br)cc1)c1ccc(-n2cnnn2)cc1,9.0,105.0*,2.7,-9.6,nt,-3.5%
Oc1ccc(C2=Nn3c(nnc3-c3ccco3)SC2)cc1O,nt,62.4*,nt,nt,7.4,-23.2%
O=C(O)C=C1C2CC3CC(C2)CC1C3,nt,50.3*,nt,nt,-1.1,-3.5%
CC1CCN(Cc2nc3c(c(=O)n(C)c(=O)n3C)n2CCCc2ccccc2)CC1,nt,nt,nt,nt,0.3,nt
COc1ccc2c3c([nH]c2c1)[C@H](CO)N(C(=O)NC(C)C)CC31CCN(C(=O)C2CCCC2)CC1,3.6,nt,0.3,3.6,nt,nt
O=C1C=C(Nc2cccnc2)c2ccccc2C1=O,-13.8,98.8*,95.9*,-1.0,nt,0.4%

# Bioassay records deposited in PubChem by Broad Institute.
